CHX counter – affects cycloheximide protein synthesis inhibition readout, counter-screen. AID 2314. 300,000 tested, 12% active. cell reporter, cycloheximide protein synthesis inhibition counterscreen. max response, %; in the data active means max response mostly above about 13%, no sharp cut-off; inactive means mostly below about 14%; further: read at 38.3 µM for the half of the compounds with a filed dose
Pf growth 48h – P. falciparum growth inhibition at 48 hours (one generation); P. falciparum luciferase growth in erythrocytes, 48 h; Potency, µM (top dose mostly 28.7 µM), usual class: inhibitors; 310,000 tested, 5.9% active; AID 504832
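First compound was added to culture medium, then infected red cells at 0.1% parasitemia and 2% hematocrit (final). After incubation at 37 C under 5% CO2, luciferase detection reagent was dispensed and light output recorded.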
SARS PLP yeast – blocks SARS-CoV papain-like protease in a yeast assay; Potency, µM (doses to about 32.9 µM), most hits filed as activators; S. cerevisiae expressing SARS-CoV PLpro, growth rescue; 330,000 tested, 0.19% active; calls by dose curve; further: nearly all actives have a fitted effect of over 55% in size
Pf growth 96h – P. falciparum growth inhibition at 96 hours; AID 504834; 320,000 tested, 6.9% active; Potency, µM (top dose mostly 28.7 µM), hits mostly inhibitors; P. falciparum luciferase reporter growth, 96 h
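P. falciparum expressing integrated firefly luciferase, in erythrocytes at 2% hematocrit, 0.05% parasitemia, incubated with compounds 96 h at 37 C, 5% CO2. Growth inhibition read as loss of luminescence; two-generation exposure targets delayed-death apicoplast inhibitors.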
AMA1 RON2 block – inhibitors of Plasmodium falciparum AMA1-RON2 interaction; Potency, µM (doses to about 58.2 µM), most hits filed as inhibitors; AlphaScreen AMA1-biotinylated RON2 peptide binding; 360,000 tested, 0.2% active; AID 720542; further: nearly all actives have a fitted effect of over 45% in size
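AMA1 (3D7) with his tag at 25 nM final met compounds first, then biotinylated RON2 peptide at 25 nM; detection used donor plus acceptor beads, 10 µg/mL apiece, read by AlphaScreen after 30 min at room temperature.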
Shiga inhibitor – inhibitors of Shiga toxin in Vero cells. Vero cells, Shiga toxin protein synthesis inhibition reporter. inhibition, % at 38.7 µM. 290,000 tested, 9.2% active; in the data active means inhibition mostly above about 28%, no sharp cut-off; inactive means mostly below about 43%
Of the large screens only hits and unclear results are named; the others gave an inactive call. Rows were chosen to be rich in hits. Some 19% of all compounds tested hit in one or more screens of this group. Unless noted, the call rests on the fitted dose curve; in most records, active means well fitted curve in the direction sought with a large enough effect; inconclusive means small, poorly fitted or top-dose-only effect, or another doubt; inactive means no such curve, though single readings can be large; an effect the other way counts as inactive or inconclusive.

CNC(=S)N/N=C/c1ccco1	Pf growth 96h inconclusive
COc1ccc2c(c1)C(c1ccc3c(c1)OCO3)CC(=O)O2 (stereo not drawn)	none (no result: Pf growth 48h, SARS PLP yeast, Pf growth 96h, AMA1 RON2 block)
COCCN(C(=O)COC(=O)C1CC1C)c1c(N)n(Cc2ccccc2)c(=O)[nH]c1=O (stereo not drawn)	Pf growth 48h inconclusive (no result: CHX counter, Shiga inhibitor)
COc1cc(C(=O)OC(C)CN2CCCCC2)cc(OC)c1OC (stereo not drawn)	none
NC(=O)CN(Cc1ccccc1)S(=O)(=O)c1ccc2c(c1)OCCO2	none
CC(C)c1ccc(NC2CCCN(C(=O)c3cccs3)C2)cc1 (stereo not drawn)	CHX counter 32, Shiga inhibitor 23
COc1ccc(/C=N/NC(=O)c2cccc([N+](=O)[O-])c2)cc1O	CHX counter 25, Shiga inhibitor 102
COc1ccc(Cl)cc1N1C(=NC(=O)C2CCCCC2)SC2CS(=O)(=O)CC21 (stereo not drawn)	none
Cc1cc(C(C)(C)C)ccc1OCCn1ccnc1	Pf growth 96h inconclusive (no result: Pf growth 48h)
COc1ccc(CCN2CN(S(=O)(=O)c3ccc(OC)cc3)c3nc4ccccc4nc32)cc1	CHX counter 27, Pf growth 48h inconclusive, Pf growth 96h inconclusive, Shiga inhibitor 39
CCn1nc(C)c(CNC(=O)c2cc(COc3cncc(Cl)c3)on2)c1C	Pf growth 48h inconclusive
CN(c1ccccc1C(=O)Nc1cccc(Br)c1)S(=O)(=O)c1ccccc1	none
CC1(C(=O)O)CCC2(C)CCC3(C)C(=CC(=O)C4C5(C)CCC(O)C(C)(C)C5CCC43C)C2C1 (stereo not drawn)	none (no result: CHX counter, SARS PLP yeast, AMA1 RON2 block, Shiga inhibitor)
O=C(Nc1ccc(S(=O)(=O)NCc2ccccc2)cc1)C1CCCCC1	Pf growth 96h 12µM
COCCCn1cc(CN2CC(N3CCCCC3)CS2(=O)=O)nn1 (stereo not drawn)	none (no result: CHX counter, Pf growth 48h, SARS PLP yeast, Pf growth 96h, Shiga inhibitor)
O=C1NCC(COCc2ccccc2)O1 (stereo not drawn)	Pf growth 96h 5.22µM
O=C(NCc1ccco1)c1cccc(Br)c1	Pf growth 96h inconclusive (no result: Shiga inhibitor)
CCn1c(SCC(=O)N(C)C)nc2cc(S(=O)(=O)N3CCCCC3)ccc21	Pf growth 96h inconclusive (no result: CHX counter, Shiga inhibitor)
COc1ccc(OC)c(-c2cc(C(=O)Nc3cc(C)n(Cc4ccc(Cl)cc4)n3)no2)c1	Pf growth 48h 2.1µM
CCOc1ccc(C(=O)N[C@H](C(=O)Nc2ccccc2OC)C(C)C)cc1	Pf growth 96h inconclusive
Cc1nnc(NC(=O)CSc2ccccc2N)s1	CHX counter 25.9, Pf growth 96h inconclusive
Cc1ccccc1NC(=S)N/N=C/c1ccc(O)cc1O	CHX counter 41.4, Pf growth 96h inconclusive, Shiga inhibitor 100.5
CC(C)c1ccc(NC2CCCN(C(=O)CCN3CCCCC3=O)C2)cc1 (stereo not drawn)	SARS PLP yeast inconclusive, Pf growth 96h inconclusive
CC(C(=O)O/N=C(\N)c1ccccn1)c1ccc([N+](=O)[O-])cc1 (stereo not drawn)	CHX counter 39.8, Shiga inhibitor 70.2
COc1ccccc1CNC(=O)/C=C/c1ccc(S(=O)(=O)NCc2ccco2)cc1	CHX counter 19.5, Pf growth 48h inconclusive, Pf growth 96h inconclusive, Shiga inhibitor active
Cc1cc(C)n(CCCNC(=O)C(C)(C)Oc2ccc(Cl)cc2)n1	Pf growth 48h inconclusive, Pf growth 96h inconclusive (no result: CHX counter, Shiga inhibitor)
COc1ccc(CN(C(=O)Cn2nnc3ccccc32)C(C(=O)NC(C)(C)C)c2ccco2)cc1 (stereo not drawn)	Pf growth 96h 4.7µM
CC1=C(C/C=C(\C)CCC[C@H](C)CCC[C@H](C)CCCC(C)C)C(=O)c2ccccc2C1=O	none (no result: CHX counter, Pf growth 48h, SARS PLP yeast, Pf growth 96h, Shiga inhibitor)
C[C@@H]1CN(C(=O)c2cc(COc3cccc(C(F)(F)F)c3)on2)C[C@H](C)O1	Pf growth 48h inconclusive
COc1ccc(Cl)cc1C(=O)O/N=C(\N)c1ccccn1	CHX counter 40.6, Pf growth 96h inconclusive, Shiga inhibitor 60.1
CCN(CC)c1ccc(/C=N/NC(=O)CN2CCCc3ccccc32)cc1	AMA1 RON2 block inconclusive
CCc1nn(C(C)C(=O)NCc2ccc(Cl)cc2)c(=O)c2cc3occc3n12 (stereo not drawn)	CHX counter 12, Pf growth 96h inconclusive
CCOc1cc(CNc2ccc3c(c2)OCCO3)cc(Br)c1OC	Pf growth 96h inconclusive, AMA1 RON2 block inconclusive (no result: Pf growth 48h)
Cc1ccc2c(C)c(C(=O)N3CCCC(C(N)=O)C3)oc2c1C (stereo not drawn)	CHX counter 27, Pf growth 96h inconclusive, Shiga inhibitor 72

High-throughput results: PubChem, National Center for Advancing Translational Sciences (NCATS)
